Here are results for nine molecules from PubChem BioAssay (NCI).

About 79,000 compounds went through this panel and 15% of them were active in at least one assay; those are over-represented in the sample as a whole. Values without a mark were called inactive. The source made the active and inactive calls. Cut-off read from the data, not from the text of the source: active = growth inhibition above about 70%; inactive = the rest.

Experiment [1] in a line: NCI Yeast Anticancer Drug Screen. Data for the rad50 strain (AID 155).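 Note: 0% = growth of vehicle-only cultures of the same strain.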 The following applies: S. cerevisiae rad50 strain growth inhibition, stronger effect = higher value. An outline of the steps:
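Compounds were tested on a yeast strain with an engineered DNA damage repair alteration; the reported value is growth inhibition normalised to vehicle treatment.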

Experiment [2] in a line: NCI Yeast Anticancer Drug Screen. Data for the mec2-1 strain (AID 157). Conditions: S. cerevisiae mec2-1 strain, stronger effect = higher value. An outline of the steps: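 mec2-1 yeast strain, carrying an alteration in DNA damage repair or cell cycle control, was exposed to compounds; growth inhibition was measured relative to vehicle-treated controls.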
Experiment [3] can be described thus: NCI Yeast Anticancer Drug Screen. Data for the sgs1 mgt1 strain (AID 161).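 Note: 0% = growth of cultures given vehicle only.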 Conditions: S. cerevisiae sgs1 mgt1 strain, stronger effect = higher value. An outline of the steps:
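Compounds are added to genetically altered yeast, and growth is compared with cultures given vehicle alone to give percent inhibition.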

A short description of experiment [4]: NCI Yeast Anticancer Drug Screen. Data for the cln2 rad14 strain (AID 165).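 Note: 0% = growth equal to vehicle treated cultures.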 Conditions: S. cerevisiae cln2 rad14 strain, stronger effect = higher value. In short, it runs like this:
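Yeast carrying cln2 and rad14 alterations (cell cycle control and DNA damage repair) were exposed to compounds. Growth inhibition was measured against vehicle-treated controls.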

Experiment [5] in a line: NCI Yeast Anticancer Drug Screen. Data for the bub3 strain (AID 167). The following applies: S. cerevisiae bub3 mutant strain, stronger effect = higher value. In short, it runs like this:
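Growth of a checkpoint-deficient yeast mutant is measured after compound exposure. Values represent inhibition relative to vehicle.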

A short description of experiment [6]: NCI Yeast Anticancer Drug Screen. Data for the mlh1 rad18 strain (AID 175). The following applies: S. cerevisiae mlh1 rad18 strain growth inhibition, stronger effect = higher value. An outline of the steps: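 Growth inhibition of the yeast strain was measured after compound exposure and expressed relative to vehicle-treated controls. The strain carries defined defects in DNA damage repair.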

Where [7] appears, read: at 5.0 µM (retest, dose inferred, filed as 0.5).
[8] abbreviates: at 50.0 µM (retest, dose inferred, filed as 5.0).

Consider `Oc1ccc(Cl)cc1-c1ccccc1`, for which the growth inhibition is -1% in experiment [1] (setting [7]); 86% (active) in experiment [1] (setting [8]); 94.1% (active) in experiment [1] (at 50.0 µM); -15% in experiment [2] (setting [7]); 83% (active) in experiment [2] (setting [8]); 97% (active) in experiment [2] (at 50.0 µM). Besides, the growth inhibition in experiment [3] (setting [7]) is -13%; in experiment [3] (setting [8]), 76% (active); in experiment [3] (at 50.0 µM) it was 90.2% (active); in experiment [4] (setting [7]) it was -48%; in experiment [4] (setting [8]), 68%; in experiment [4] (at 50.0 µM), 74.2% (active). In addition, the growth inhibition is 1% in experiment [5] (setting [7]); 68% in experiment [5] (setting [8]); 94.7% (active) in experiment [5] (at 50.0 µM); 11% in experiment [6] (setting [7]); 91% (active) in experiment [6] (setting [8]); 91.7% (active) in experiment [6] (at 50.0 µM).

On to `CC(O)C1CCCC[N+]1(C)C` (configuration not stated), for which the growth inhibition in experiment [1] (setting [7]) is 1%; in experiment [1] (setting [8]), -3%; in experiment [1] (at 50.0 µM), 0.05%; in experiment [2] (setting [7]) it was 5%; in experiment [2] (setting [8]), 8%; in experiment [2] (at 50.0 µM), -6.9%. Moreover, the growth inhibition in experiment [3] (setting [7]) was -1%; in experiment [3] (setting [8]), -36%; in experiment [3] (at 50.0 µM), 51.5%; in experiment [4] (setting [7]), -5%; in experiment [4] (setting [8]), -6%; in experiment [4] (at 50.0 µM), -7.6%. Moreover, the growth inhibition was -11% in experiment [5] (setting [7]); -8% in experiment [5] (setting [8]); 9.45% in experiment [5] (at 50.0 µM); -17% in experiment [6] (setting [7]); -3% in experiment [6] (setting [8]); -18.6% in experiment [6] (at 50.0 µM).

On to `O=C(c1ccccc1)c1ccc(OCC2CO2)cc1` (configuration not stated), for which the growth inhibition was 10% in experiment [1] (setting [7]); 77% (active) in experiment [1] (setting [8]); 64.3% in experiment [1] (at 50.0 µM); -2% in experiment [2] (setting [7]); 23% in experiment [2] (setting [8]); 25% in experiment [2] (at 50.0 µM). In addition, the growth inhibition in experiment [3] (setting [7]) was 10%; in experiment [3] (setting [8]) it was 64%; in experiment [3] (at 50.0 µM), 50.4%; in experiment [4] (setting [7]), -5%; in experiment [4] (setting [8]), 58%; in experiment [4] (at 50.0 µM), 20.6%. Further, the growth inhibition in experiment [5] (setting [7]) was -1%; in experiment [5] (setting [8]) it was 29%; in experiment [5] (at 50.0 µM) it was 12.1%; in experiment [6] (setting [7]), 7%; in experiment [6] (setting [8]) it was 74% (active); in experiment [6] (at 50.0 µM) it was 71.9% (active).

Consider `CN(C)N=Nc1ccc2[nH]c(=O)[nH]c2c1`, for which the growth inhibition in experiment [1] (setting [7]) is 16%; in experiment [1] (setting [8]), 18%; in experiment [1] (at 50.0 µM) it was 53%; in experiment [2] (setting [7]) it was 5%; in experiment [2] (setting [8]), 9%; in experiment [2] (at 50.0 µM) it was 38.8%. Moreover, the growth inhibition in experiment [3] (setting [7]) was 16%; in experiment [3] (setting [8]) it was -18%; in experiment [3] (at 50.0 µM), 12.6%; in experiment [4] (setting [7]) it was 13%; in experiment [4] (setting [8]), -54%; in experiment [4] (at 50.0 µM) it was 29.1%. Also, the growth inhibition in experiment [5] (setting [7]) was 14%; in experiment [5] (setting [8]), -11%; in experiment [5] (at 50.0 µM), 74% (active); in experiment [6] (setting [7]) it was 19%; in experiment [6] (setting [8]), 19%; in experiment [6] (at 50.0 µM) it was 72.5% (active).

As for `OC(CCN1CCOCC1)c1ccc(Sc2ccccc2)cc1` (configuration not stated), the growth inhibition was 55% in experiment [1] (setting [7]); 29% in experiment [1] (setting [8]); 98% (active) in experiment [1] (at 50.0 µM); 46% in experiment [2] (setting [7]); 21% in experiment [2] (setting [8]); 98.9% (active) in experiment [2] (at 50.0 µM). In addition, the growth inhibition was 61% in experiment [3] (setting [7]); 59% in experiment [3] (setting [8]); 98.6% (active) in experiment [3] (at 50.0 µM); 53% in experiment [4] (setting [7]); 15% in experiment [4] (setting [8]); 67.1% in experiment [4] (at 50.0 µM). Further, the growth inhibition in experiment [5] (setting [7]) was 88% (active); in experiment [5] (setting [8]), 88% (active); in experiment [5] (at 50.0 µM), 99.3% (active); in experiment [6] (setting [7]) it was 62%; in experiment [6] (setting [8]), 58%; in experiment [6] (at 50.0 µM) it was 97.2% (active).

Turning to `COc1ccc(C2c3cn[nH]c3CC3CCCCC32)cc1` (configuration not stated), the growth inhibition in experiment [1] (setting [7]) is 25%; in experiment [1] (setting [8]) it was 98% (active); in experiment [1] (at 50.0 µM) it was 75.8% (active); in experiment [2] (setting [7]), -8%; in experiment [2] (setting [8]), 99% (active); in experiment [2] (at 50.0 µM), 83.8% (active). Moreover, the growth inhibition was 9% in experiment [3] (setting [7]); 98% (active) in experiment [3] (setting [8]); 85.5% (active) in experiment [3] (at 50.0 µM); 31% in experiment [4] (setting [7]); 99% (active) in experiment [4] (setting [8]); 89.8% (active) in experiment [4] (at 50.0 µM). Moreover, the growth inhibition in experiment [5] (setting [7]) was -20%; in experiment [5] (setting [8]), 99% (active); in experiment [5] (at 50.0 µM), 88.3% (active); in experiment [6] (setting [7]), 8%; in experiment [6] (setting [8]), 98% (active); in experiment [6] (at 50.0 µM), 90.7% (active).

With `COc1ccc(C2=C(Cl)C(=O)N(c3ccc(Cl)cc3)C(=O)C2(Cl)Cl)cc1`, the growth inhibition in experiment [1] (setting [7]) is 12%; in experiment [1] (setting [8]), 95% (active); in experiment [1] (at 50.0 µM), 93.2% (active); in experiment [2] (setting [7]) it was 3%; in experiment [2] (setting [8]), 97% (active); in experiment [2] (at 50.0 µM), 98.2% (active). Further, the growth inhibition in experiment [3] (setting [7]) was 13%; in experiment [3] (setting [8]), 96% (active); in experiment [3] (at 50.0 µM), 97.1% (active); in experiment [4] (setting [7]) it was -10%; in experiment [4] (setting [8]), 91% (active); in experiment [4] (at 50.0 µM), 63%. Moreover, the growth inhibition in experiment [5] (setting [7]) was -3%; in experiment [5] (setting [8]), 95% (active); in experiment [5] (at 50.0 µM), 93.2% (active); in experiment [6] (setting [7]), 9%; in experiment [6] (setting [8]), 94% (active); in experiment [6] (at 50.0 µM), 96% (active).

With `COC1CC2CCC(C)[C@](O)(O2)C(=O)C(=O)N2CCCCC2C(=O)OC(C(C)CC2CCC(O)C(OC)C2)CC(=O)C(C)C=C(C)C(OC(=O)CCCN2CCCC2)C(OC)C(=O)C(C)CC(C)/C=C/C=C/C=C\1C` (some centres not stated), the growth inhibition was 96% (active) in experiment [1] (setting [7]); 98% (active) in experiment [1] (setting [8]); 90% (active) in experiment [1] (at 50.0 µM); 98% (active) in experiment [2] (setting [7]); 98% (active) in experiment [2] (setting [8]); 92.3% (active) in experiment [2] (at 50.0 µM). The growth inhibition in experiment [3] (setting [7]) was 97% (active); in experiment [3] (setting [8]), 97% (active); in experiment [3] (at 50.0 µM), 92.9% (active); in experiment [4] (setting [7]), 91% (active); in experiment [4] (setting [8]) it was 96% (active); in experiment [4] (at 50.0 µM) it was 88.2% (active). For the same molecule, the growth inhibition is 97% (active) in experiment [5] (setting [7]); 98% (active) in experiment [5] (setting [8]); 92% (active) in experiment [5] (at 50.0 µM); 96% (active) in experiment [6] (setting [7]); 98% (active) in experiment [6] (setting [8]); 91.5% (active) in experiment [6] (at 50.0 µM).

Regarding `N#CSCC(=O)c1ccccc1`, the growth inhibition in experiment [1] (setting [7]) is 93% (active); in experiment [1] (setting [8]), 98% (active); in experiment [1] (at 50.0 µM), 98.8% (active); in experiment [2] (setting [7]), 95% (active); in experiment [2] (setting [8]) it was 99% (active); in experiment [2] (at 50.0 µM), 99.2% (active). Moreover, the growth inhibition in experiment [3] (setting [7]) was 95% (active); in experiment [3] (setting [8]) it was 98% (active); in experiment [3] (at 50.0 µM) it was 97.5% (active); in experiment [4] (setting [7]), 87% (active); in experiment [4] (setting [8]), 99% (active); in experiment [4] (at 50.0 µM), 97.2% (active). Moreover, the growth inhibition is 94% (active) in experiment [5] (setting [7]); 98% (active) in experiment [5] (setting [8]); 99% (active) in experiment [5] (at 50.0 µM); 92% (active) in experiment [6] (setting [7]); 98% (active) in experiment [6] (setting [8]); 98.6% (active) in experiment [6] (at 50.0 µM).
